PubChem BioAssay
Values joined by “and” are separate entries in the source; they are usually repeats but may differ in a detail not shown here. Equal values may be shown once. Active and inactive are the calls of the source.

Assays:
[1] = optical density shifts of acrAB sulA E. coli – strain DRC41, OD650, 48 h, E. coli filamentation inducer project, primary screen (AID 1152); settings: higher = more signal, called active from +8 up or from −8 down;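 note: E. coli MC1000 strain DRC41 lacking acrAB efflux pump and sulA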
[2] = probe aLefty1 binding on compound microarray – biochemical, small-molecule microarray, 635/667 nm fluorescence, primary screen (AID 1153); settings: higher = more signal;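 note: score merges spot fluorescence with signal-to-noise ratio from the scanned slide images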
[3] = plasmodial surface anion channel blockers, osmotic lysis – cell-based, P. falciparum Indochina, OD700, 1 h, primary screen (AID 1154); settings: P. falciparum Indochina infected RBC osmotic lysis, higher = more signal, called active from +8 up or from −8 down
[4] = plasmodial surface anion channel blockers, osmotic lysis – cell-based, P. falciparum Indochina, OD700, 2 h, primary screen (AID 1155);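 note: lysis reports solute entry through the parasite surface anion channel PSAC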; settings: P. falciparum Indochina infected erythrocytes, higher = more signal, called active from +8 up or from −8 down
[5] = changes in parasitized red cell lysis, either direction – P. falciparum Indochina, OD700, 3 h, PSAC antagonist project, primary screen (AID 1156); settings: P. falciparum-infected erythrocytes, osmotic lysis, higher = more signal, called active from +8 up or from −8 down
[6] = plasmodial surface anion channel blockers, osmotic lysis – cell-based, P. falciparum Indochina, OD700, 18 h, primary screen (AID 1157); settings: P. falciparum Indochina infected erythrocytes, osmotic lysis OD700, 18 h; higher = more signal, called active from +8 up or from −8 down
[7] = S6 kinase pathway phospho-S6 level changes – cell-based, A549, cytoblot, luminescence, serum-stimulated, primary screen (AID 1158); settings: 5 h, higher = more signal;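 note: serum-stimulated A549 lung adenocarcinoma cells; signal is phosphorylated S6 detected by cytoblot immunostaining with HRP secondary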
[8] = target: NADPH oxidase 2 (Homo sapiens) (UniProt P04839); assay: compounds shifting NOX2 Amplex Red fluorescence – cell-based, HEK293-NOX2, PMA-stimulated, NOX inhibitor project, primary screen (AID 1159); settings: 45 min, higher = more signal, called active from +8 up or from −8 down; note: test concentration not given here
[9] = target: NADPH oxidase 4 (Homo sapiens) (UniProt Q9NPH5); assay: compounds shifting NOX4 Amplex Red fluorescence – cell-based, HEK293-NOX4, tetracycline-induced, NOX inhibitor project, primary screen (AID 1160); settings: HEK293-NOX4, Amplex Red H2O2 fluorescence, 45 min; higher = more signal, called active from +8 up or from −8 down
[10] = target: NADPH oxidase 5 (Homo sapiens) (UniProt Q96PH1); assay: compounds shifting NOX5 Amplex Red fluorescence – cell-based, HEK293-NOX5, NOX inhibitor project, primary screen (AID 1161); settings: HEK293-NOX5, ionomycin, 45 min, higher = more signal
[11] = compound effects on lung adenocarcinoma cell viability – A549, calcein-AM fluorescence, 48 h, basal, profiling panel (AID 1162); settings: higher = more signal; note: test concentration not given here
[12] = compound effects on differentiated 3T3-L1 adipocyte viability – cell-based, 3T3-L1 adipocytes, calcein-AM fluorescence, 48 h, basal, profiling panel (AID 1163); settings: 3T3-L1 adipocytes viability, higher = more signal; note: test concentration not given here
[13] = compound effects on hepatocellular carcinoma cell viability – HepG2, calcein-AM fluorescence, 48 h, basal, profiling panel (AID 1164); settings: higher = more signal; note: test concentration not given here
[14] = compound effects on multiple myeloma cell viability – MM1S, calcein-AM fluorescence, 48 h, basal, profiling panel (AID 1165); settings: higher = more signal;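 note: viability of MM1S multiple myeloma cells under basal unstimulated conditions; test concentration not given here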
[15] = calcein-AM signal in unstimulated myeloma cells – cell-based, calcein-AM fluorescence, 48 h, PK04 Diversity Set, profiling panel (AID 1166); settings: RPMI8226 myeloma viability, higher = more signal;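 note: cells grown under basal conditions without added stimulus; test concentration not given here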
[16] = JC-1 mitochondrial signal, unstimulated HepG2 cells – cell-based, JC-1 fluorescence, 24 h, 100 nL compound, profiling panel (AID 1167); settings: HepG2 mitochondrial potential, higher = more signal; note: test concentration not given here
[17] = JC-1 mitochondrial signal, unstimulated adipocytes – cell-based, JC-1 fluorescence, 3T3-L1 adipocytes, 24 h, 100 nL compound, profiling panel (AID 1168); settings: JC-1 mitochondrial fluorescence, higher = more signal, called active from +8 up or from −8 down; note: test concentration not given here
[18] = JC-1 mitochondrial signal, unstimulated myeloma cells – cell-based, JC-1 fluorescence, RPMI8226, 24 h, 100 nL compound, profiling panel (AID 1169); settings: JC-1 mitochondrial potential fluorescence, higher = more signal; note: test concentration not given here
[19] = JC-1 mitochondrial signal, unstimulated MM1S myeloma – cell-based, JC-1 fluorescence, 24 h, 100 nL compound, profiling panel (AID 1170); settings: MM1S mitochondrial potential, higher = more signal; note: test concentration not given here
[20] = resazurin metabolic signal in A549 cells – cell-based, resazurin fluorescence, 24 h, PK04 Diversity Set, profiling panel (AID 1171); settings: A549 viability, higher = more signal, called active from +8 up or from −8 down; note: test concentration not given here

NADPH oxidase 2 (Homo sapiens), sequence (P04839 whole entry, looked up): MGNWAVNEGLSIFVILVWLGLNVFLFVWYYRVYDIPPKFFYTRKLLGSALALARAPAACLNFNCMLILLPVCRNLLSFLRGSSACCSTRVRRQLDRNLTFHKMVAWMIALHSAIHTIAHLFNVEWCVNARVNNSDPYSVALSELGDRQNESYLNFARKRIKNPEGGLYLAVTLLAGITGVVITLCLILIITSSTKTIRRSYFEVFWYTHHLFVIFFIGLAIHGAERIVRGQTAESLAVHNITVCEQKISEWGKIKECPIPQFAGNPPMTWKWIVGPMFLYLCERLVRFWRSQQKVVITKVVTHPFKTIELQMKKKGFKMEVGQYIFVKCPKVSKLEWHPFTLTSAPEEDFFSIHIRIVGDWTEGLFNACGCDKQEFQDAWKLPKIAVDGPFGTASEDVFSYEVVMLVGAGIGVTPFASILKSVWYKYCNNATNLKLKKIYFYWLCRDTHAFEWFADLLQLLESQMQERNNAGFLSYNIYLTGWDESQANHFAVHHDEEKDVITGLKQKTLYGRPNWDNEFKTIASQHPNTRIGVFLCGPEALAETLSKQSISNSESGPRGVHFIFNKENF
NADPH oxidase 5 (Homo sapiens), sequence (Q96PH1 whole entry, looked up): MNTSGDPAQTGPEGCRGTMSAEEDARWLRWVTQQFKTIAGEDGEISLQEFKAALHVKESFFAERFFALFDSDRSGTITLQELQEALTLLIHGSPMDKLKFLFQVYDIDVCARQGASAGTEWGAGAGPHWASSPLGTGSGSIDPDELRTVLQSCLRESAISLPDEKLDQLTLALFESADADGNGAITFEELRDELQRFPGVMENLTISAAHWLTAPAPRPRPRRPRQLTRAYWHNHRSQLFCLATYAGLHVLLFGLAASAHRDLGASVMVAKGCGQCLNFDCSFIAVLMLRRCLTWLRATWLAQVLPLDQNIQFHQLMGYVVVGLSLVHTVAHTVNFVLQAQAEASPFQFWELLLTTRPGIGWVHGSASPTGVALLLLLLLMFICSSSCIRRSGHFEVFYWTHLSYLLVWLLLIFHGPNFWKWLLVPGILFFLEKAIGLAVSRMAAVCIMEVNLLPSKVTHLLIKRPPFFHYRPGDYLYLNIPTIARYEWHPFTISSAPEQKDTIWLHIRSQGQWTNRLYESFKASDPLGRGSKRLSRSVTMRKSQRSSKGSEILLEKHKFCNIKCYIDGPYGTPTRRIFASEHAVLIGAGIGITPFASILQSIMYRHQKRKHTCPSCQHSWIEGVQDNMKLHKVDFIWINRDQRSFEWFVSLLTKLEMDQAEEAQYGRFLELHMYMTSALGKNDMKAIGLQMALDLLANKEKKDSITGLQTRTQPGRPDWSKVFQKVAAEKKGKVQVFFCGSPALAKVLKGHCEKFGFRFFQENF
NADPH oxidase 4 (Homo sapiens), sequence (Q9NPH5 whole entry, looked up): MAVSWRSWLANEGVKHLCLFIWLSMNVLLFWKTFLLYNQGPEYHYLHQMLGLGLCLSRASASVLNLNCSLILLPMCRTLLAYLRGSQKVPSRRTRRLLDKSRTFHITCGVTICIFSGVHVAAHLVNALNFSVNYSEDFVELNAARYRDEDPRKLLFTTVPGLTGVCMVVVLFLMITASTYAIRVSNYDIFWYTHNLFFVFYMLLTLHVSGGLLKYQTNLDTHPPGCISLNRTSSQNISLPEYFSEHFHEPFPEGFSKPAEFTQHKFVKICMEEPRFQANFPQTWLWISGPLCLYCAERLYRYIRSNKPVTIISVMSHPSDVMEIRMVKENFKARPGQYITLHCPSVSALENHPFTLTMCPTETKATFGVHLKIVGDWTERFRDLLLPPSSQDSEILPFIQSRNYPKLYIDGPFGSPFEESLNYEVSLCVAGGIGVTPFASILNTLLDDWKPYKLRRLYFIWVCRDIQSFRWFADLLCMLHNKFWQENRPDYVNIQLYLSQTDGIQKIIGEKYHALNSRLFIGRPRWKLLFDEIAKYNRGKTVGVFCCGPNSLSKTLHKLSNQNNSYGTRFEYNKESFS

SMILES | z-score [1] | composite z-score [2] | z-score [3] | z-score [4] | z-score [5] | z-score [6] | z-score [7] | z-score [8] | z-score [9] | z-score [10] | z-score [11] | z-score [12] | z-score [13] | z-score [14] | z-score [15] | z-score [16] | z-score [17] | z-score [18] | z-score [19] | z-score [20]
CC(C)[Si]1(C(C)C)OCc2cc(CCCc3cc4c(c(CCc5ccccc5)n3)[Si](C(C)C)(C(C)C)OC4)nc(CCc3ccccc3)c21 | 2.34 (inactive) and -0.836 (inactive) | -0.147 and -0.192 | 1.1 (inactive) and 0.221 (inactive) | -0.712 (inactive) and -0.436 (inactive) | -1.01 (inactive) and -0.355 (inactive) | -0.788 (inactive) and -0.406 (inactive) | 0.0671 and -0.999 | 1.5 (inactive) and 0.412 (inactive) | 0.0233 (inactive) and 0.608 (inactive) | -2.98 and -0.0908 | 0.148 and -0.222 | 0.673 and -0.626 | -0.661 and -0.566 | -1.66 and 0.326 | -1.09 and -0.322 | -0.508 and -1.19 | 1.72 (inactive) and -1 (inactive) | -0.152 and 1.02 | -0.38 and -0.852 | 0.576 (inactive) and -0.19 (inactive)
C=CCN(C(=O)C(c1cccs1)N(C(=O)/C=C\C(=O)O)c1c(Cl)cccc1CO)c1ccc(OC)cc1 (stereo not given) | 1.42 (inactive) and -0.536 (inactive) | 0.188 and 0.207 | -0.363 (inactive) and 2.52 (inactive) | -1.53 (inactive) and 0.102 (inactive) | -0.806 (inactive) and -0.455 (inactive) | -1.39 (inactive) and 0.0841 (inactive) | 0.312 and 0.429 | -0.102 (inactive) and -0.012 (inactive) | -1.08 (inactive) and -1.05 (inactive) | 0.145 and 0.141 | 1.15 and 1.21 | 0.111 and 0.112 | 0.24 and 0.365 | 1.51 and -0.996 | 0.844 and 0.57 | 0.601 and -1.19 | 0.418 (inactive) and 0.623 (inactive) | -0.74 and -0.0886 | 1.4 and -0.173 | 0.747 (inactive) and -0.246 (inactive)
CC(C)=NO[C@@H](C)c1cc(-c2c(C)cc(C)cc2C)no1 | -2.27 (inactive) | -0.278 | 0.944 (inactive) | 0.371 (inactive) | 1.37 (inactive) | -1.23 (inactive) | 0.702 | -0.639 (inactive) | -1.28 (inactive) | -1.13 | -0.846 | 0.38 | -0.242 | -0.309 | -0.416 | -0.182 | 0.478 (inactive) | -0.328 | -0.39 | 0.0477 (inactive)
C[C@@H](c1ccccc1)N1C(=O)[C@H]2[C@H]3[C@H](O)[C@H](O)CC(=O)[C@@H]3CC[C@H]2C1=O | 0.212 (inactive) | -0.229 | 0.207 (inactive) | -1.39 (inactive) | 0.279 (inactive) | -1.63 (inactive) | 0.732 | -0.0197 (inactive) | 0.237 (inactive) | 0.776 | 0.0128 | 0.762 | 1.15 | 0.288 | -1.17 | 0.921 | 2.42 (inactive) | -0.438 | 1.65 | -0.1 (inactive)
COC(=O)[C@H](C)NC(=O)CCC1CC(OC(=O)NCCc2ccc(F)cc2)CC2(CCCC(COC(=O)NCCCN3CCCC3=O)O2)O1 (stereo not given in full) | -0.184 (inactive) | -0.294 | -0.798 (inactive) | -0.744 (inactive) | 1.05 (inactive) | 0.298 (inactive) | 0.244 | 1.32 (inactive) | 0.113 (inactive) | -0.0138 | -0.48 | 1.06 | -1.32 | -0.901 | -1.78 | -0.197 | 0.0783 (inactive) | -0.405 | 0.0394 | 0.209 (inactive)
CC(C)[Si]1(C(C)C)OCc2cc(C3CC3)nc(CCc3ccccc3)c21 | -0.102 (inactive) and -0.904 (inactive) | 0.111 and -0.235 | 0.922 (inactive) and 0.437 (inactive) | 0.742 (inactive) and 0.438 (inactive) | -0.416 (inactive) and -0.978 (inactive) | 0.309 (inactive) and -0.401 (inactive) | -0.295 and -0.326 | 2.57 (inactive) and -0.368 (inactive) | 1.14 (inactive) and 1.35 (inactive) | -0.319 and -2.87 | -0.351 and -0.69 | 0.193 and -0.871 | 0.498 and 0.203 | -2.57 and -2.81 | -0.48 and -3.77 | -1.5 and -2.69 | -0.186 (inactive) and -0.575 (inactive) | -0.14 and -0.902 | 0.245 and -0.582 | 1.12 (inactive) and 1.39 (inactive)
